Assay outcomes deposited in PubChem BioAssay by Columbia University Molecular Screening Center.
IL1B NFkB pot: enhances IL-1B driven NFkB nuclear translocation; HUVEC IL-1B NFkB p65 nuclear translocation imaging; activation, % at 2 µM; 0.3% of 94,000 active; AID 819;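 active means activation above 40%, about the mean plus 3 SD, also judged a hit on visual image review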;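 further: percent activation is computed from the nuclear over cytoplasmic p65 intensity ratio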
Insulin prom inh: TRM-6 insulin promoter activity inhibition; TRM-6 cells (human fetal islet line), insulin promoter-eGFP reporter, imaging; reporter expression induced with tamoxifen; inhibition, % at 2 µM; 0.9% of 130,000 active;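 active means inhibition above the mean plus 3 SD, with well images judged a real hit on visual review, cut at about 60% in these data, passing the limit was not always enough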
IL1B NFkB inh: blocks IL-1B driven NFkB nuclear translocation in HUVEC cells | HUVEC IL-1B NFkB p65 nuclear translocation imaging | inhibition, % at 2 µM | 0.43% of 94,000 active;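 active means inhibition above about 30% together with a positive call from visual inspection of the well image, limit read from the data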;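 further: nuclear over cytoplasmic p65 intensity ratio measured by imaging; 0% = IL-1B stimulated DMSO wells and 100% = unstimulated DMSO wells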
HUVEC tox IL1B: toxic to HUVEC cells under IL-1B stimulation; HUVEC cell count loss, Hoechst imaging, IL-1B stimulated; cell count reduction, % at 2 µM; 0.41% of 94,000 active; AID 845;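 active means cell count reduction more than 3 SD above the screen-wide mean, cut at about 70% in these data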;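 further: normalized per plate to untreated control cells as the no-loss baseline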
* marks the source's active call; other numbers are inactive results; . = no result shown. Most compounds without a hit are left out; they make up all but 1.3% or so of the library.

SMILES	IL1B NFkB pot	Insulin prom inh	IL1B NFkB inh	HUVEC tox IL1B
Cc1cc(NCCOCCO)n2ncc(-c3ccc(Cl)cc3)c2n1	29.4	49.9	-29.4	90.9*
COc1ccccc1NC(=O)N1CCC(c2nc3cc(C)c(C)cc3[nH]2)CC1	-1.3	-13.3	1.3	5.1
O=C(O)CCCCCNS(=O)(=O)c1ccc(Cl)cc1	-47.1	-63.6	47.1*	-82.8
O=C(NCc1ccccc1)N1CCC(n2cnc3cc(F)ccc32)CC1	15.5	77.8*	-15.5	-15.7
CCCNC(=O)N1CCN(c2ncccn2)CC1	56.4*	-33.3	-56.4	6.5
CCCCC(=O)OCC(=O)Nc1cccc(S(=O)(=O)NC2=NCCCCC2)c1	.	-16.7	.	.
COc1nc(Nc2ccc([N+](=O)[O-])cc2)nc(NC2CCCCC2)n1	.	35.7	.	.
Nc1ccccc1S(=O)(=O)NC1=NCCCCC1	.	29.0	.	.
COCc1cc(C)n(CC(=O)Nc2ccc(Cl)cc2Cl)c(=O)c1C#N	40.7*	-7.0	-40.7	-1.7
CC(=Nc1ccc(C)cc1)c1sc2ccccc2c1O	4.5	26.3	-4.5	-7.5
O=S(=O)(c1ccccc1)N1CC=C(c2ccccc2)CC1	.	5.9	.	.
CC(C)(C)NC(=O)CN(C(=O)Cn1nnc(-c2ccccc2F)n1)c1cccc2c1CCCC2	10.9	47.8	-10.9	-29.1
COc1ccccc1C(=O)NNC(=O)c1nn(Cc2ccccc2)c(=O)c2ccccc12	.	80.5*	.	.
CCC1c2ccc(C)n2CCN1C(=O)Nc1ccccc1C(=O)OC (stereo unspecified)	-0.6	-295.8	0.6	92.0*
COC(=O)C1=C(C)Nc2nnnn2C1c1cccnc1 (stereo unspecified)	-34.1	-5.6	34.1*	11.9
COCCNc1nnnc2c1sc1nc(N3CCOCC3)c3c(c12)CCCC3	.	25.6	.	.
O=C(CCCOc1ccc(Cl)cc1Cl)N/N=C/c1ccco1	.	78.6*	.	.
CC(=O)N1C(C(=O)O)CSC1c1cccc(C)c1 (stereo unspecified)	-35.7	9.7	35.7*	2.7
C=CCNC(=S)NNC(=O)c1cccn(Cc2cccc(Cl)c2)c1=O	4.8	52.9	-4.8	29.1
CCN(CC)S(=O)(=O)c1cccc(NC(=O)c2ccc(C#N)cc2)c1	.	-7.1	.	.
CCCCSc1ncc(C(=O)OCC)c(N)n1	-1.3	80.0*	1.3	6.5
COc1ccc(NC(=O)CSc2nnc(C3CC3)n2N)cc1	11.9	.	-11.9	-5.9
Cc1ccc(OCCn2cnc3ccccc3c2=O)c([N+](=O)[O-])c1	.	15.4	.	.
O=C(Nc1ccon1)c1cc(-c2ccccc2)nc2ccccc12	-71.7	40.0	71.7*	94.3*
Cc1c(Cl)cccc1NC(=O)CCN1CCCCC1	-0.9	-27.0	0.9	9.2
SMILES	IL1B NFkB pot	Insulin prom inh	IL1B NFkB inh	HUVEC tox IL1B
Cc1ccc(O)c(C(=O)c2cnc3onc(-c4ccc(F)cc4)c3c2)c1	.	-31.2	.	.
Cc1ccc2c(c1)nnn2C1CCN(C(=O)NCc2ccccc2)CC1	.	25.0	.	.
Cc1cc(C(=O)COC(=O)c2ccc[nH]c2=O)c(C)n1-c1ccc(F)cc1	.	0.0	.	.
O=[N+]([O-])c1ccc(C2=Nc3cc(Cl)ccc3OC2)cc1	.	-10.0	.	.
CCN1CCc2c(sc(NC(=S)NC(=O)c3ccccc3)c2C#N)C1	-26.9	-46.3	26.9	92.6*
Cc1c(C(=O)NNC(=S)Nc2cccc(Cl)c2)nnn1-c1ccccc1	.	-7.7	.	.
COC(=O)CCS(=O)(=O)c1nc(-c2ccccc2)cc(C(F)(F)F)n1	-36.9	-7.7	36.9*	-3.7
Cc1ccccc1OCC(=O)Nc1ccc(S(=O)(=O)Nc2ccccn2)cc1	.	25.9	.	.
O=C(COC(=O)CCCN1C(=O)c2ccccc2C1=O)Nc1cc(Cl)cc(Cl)c1	.	-42.9	.	.
CN(C)c1ccc(S(=O)(=O)c2ccc(Cl)cc2)cc1	27.6	74.2*	-27.6	-11.9
CCCn1c(SCC#N)nc2c(c1=O)C1(CCCC1)Cc1ccccc1-2	-18.2	-7.1	18.2	92.8*
O=C(Nc1ccc(C(=O)O)cc1)/C(=C\c1ccc2c(c1)OCO2)NC(=O)c1ccccc1	.	80.0*	.	.
O=C(NCC(c1cccnc1)N1CCOCC1)c1ccc2c(c1)OCO2 (stereo unspecified)	-35.7	3.9	35.7*	-32.2
CN(N)c1nc(-c2ccccc2)nnc1C(F)(F)F	-0.8	5.9	0.8	85.8*
COc1c(OC(C)=O)ccc(/C=N\NC(=O)c2ccc(Br)cc2)c1[N+](=O)[O-]	.	0.0	.	.
Cn1c(SCC(=O)N2CCCC2=O)nnc1-c1ccccc1F	.	9.1	.	.
Cc1ccc(S(=O)(=O)N2CCN(C(=O)c3cccs3)CC2)c(C)c1	.	27.3	.	.
O=C(OCn1ncc(Br)c(Br)c1=O)c1c(F)cccc1F	-89.3	-257.1	89.3*	31.9
CCN1C(=O)CC(N2CCN(c3ccc(C(=O)c4ccncc4)cc3)CC2)C1=O (stereo unspecified)	-6.0	70.0*	6.0	1.1
CC(=O)N1N=C(c2cccs2)CC1c1ccc(C)o1 (stereo unspecified)	.	81.8*	.	.
CC1CCCCN1C(=O)Cn1nnc(-c2cccnc2)n1 (stereo unspecified)	19.9	-50.0	-19.9	18.0
CCOC(=O)c1cnc(SCC(=O)Nc2ccc(N3CCOCC3)c(Cl)c2)nc1N	0.3	16.7	-0.3	-1.6
Cc1ccc2[nH]c(O)c(N=NC(=O)C(C)n3cnc4ccccc4c3=O)c2c1 (stereo unspecified)	.	3.5	.	.
CCCCCCN1C2=NCCN2c2ccccc21	-4.5	83.6*	4.5	12.0
CCOC(=O)N1CCN(C(=O)CSc2ccc(-c3ccncc3)nn2)CC1	.	75.0*	.	.
SMILES	IL1B NFkB pot	Insulin prom inh	IL1B NFkB inh	HUVEC tox IL1B
O=C(Cn1ncc(Cl)c(Cl)c1=O)c1ccc(Cl)cc1	-15.7	-8.3	15.7	-165.0
Cc1noc(C)c1C(=O)OCC(=O)NCCC1=CCCCC1	113.5*	.	-113.5	-1.7
CCOC(=O)c1sc2nc(COC(=O)c3c(F)cccc3F)[nH]c(=O)c2c1C	.	-17.6	.	.
CCC(C)NS(=O)(=O)c1ccc(S(=O)(=O)N(CCc2ccc(OC)c(OC)c2)Cc2cccs2)cc1 (stereo unspecified)	.	-13.3	.	.
COc1ccc(-n2c(Cc3cccn3C)nnc2SCC(=O)NC2CCCC2)cc1	.	100.0*	.	.
Cc1cccc(OCc2nnc(N)s2)c1C	-4.1	-32.6	4.1	18.7
COc1ccc(-c2nc(C#N)c(N3CCC(C(N)=O)CC3)o2)cc1OC	-2.5	75.0*	2.5	-4.7
CN1CCN(CCCC(=O)c2ccc(C3CCCC3)cc2)CC1	.	-83.3	.	.
O=C(Nc1ccc(NC(=O)C2CC2)cn1)c1ccccc1Cl	-9.9	10.3	9.9	88.3*
CCCC(=O)Nc1nnc(COC)s1	11.2	89.5*	-11.2	4.7
CCOC(=O)c1sc(NC(=O)c2ccccc2F)c(C(N)=O)c1C	.	79.3*	.	.
CCCN1Cc2cccc(C(=O)N3CCN(c4ccccc4)CC3)c2C1=O	32.2	-6.7	-32.2	94.3*
CC(C)Nc1nc(NC(C)C)nc(N(C)N)n1	0.2	43.5	-0.2	26.3
NC(=O)COc1ccc(/C=N/NS(=O)(=O)c2ccccc2)cc1	.	-83.3	.	.
COC(=O)c1ccc(C2C(C#N)=C(N)Oc3cc(C)n(C)c(=O)c32)cc1 (stereo unspecified)	2.1	76.3*	-2.1	-33.1
Cc1noc(C)c1COC(=O)c1ccc(N(C)C)cc1	.	35.3	.	.
CCCOC(=O)CCCCCCCCC(O)CN1CCCCC1 (stereo unspecified)	.	0.0	.	.
